Test results taken from PubChem BioAssay (NCI).
About 83,000 compounds went through this panel and 20% of them were active in at least one assay; those are over-represented in the sample as a whole.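 Results are percent growth after 48 hours of single-concentration exposure. 100 means growth as in untreated cells, lower positive values show inhibition; negative values down to -100 show cell death.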 The source made the active and inactive calls. The calls were made as follows: active = growth percent below 10; inactive = the rest.

Columns and labels:
Experiment in all cases: NCI-60 one-dose screen, 48 h (100 = growth as untreated, 0 = no growth, -100 = all killed)
Settings in all cases: 10 µM unless noted
[1] = test system: DU-145 prostate
[2] = test system: K-562 leukemia
[3] = test system: MALME-3M melanoma
[4] = test system: MDA-MB-231 breast
[5] = test system: RXF 393 renal
[6] = test system: SF-268 CNS
[7] = test system: SF-295 CNS
[8] = test system: SF-539 CNS
[9] = test system: UACC-257 melanoma
[10] = test system: M14 melanoma

Compound | growth [1] | growth [2] | growth [3] | growth [4] | growth [5] | growth [6] | growth [7] | growth [8] | growth [9] | growth [10]
O=C(Nc1ccc2c(ccn2Cc2ccccn2)c1)c1ccnnc1 | 89.1% (inactive) | 99.6% (inactive) | 103% (inactive) | 71.1% (inactive) | 59.3% (inactive) | 81.9% (inactive) | 94.7% (inactive) | 97.7% (inactive) | 106% (inactive) | 99.7% (inactive)
COc1cc(OC)cc(C(=O)Nc2cccc(C#Cc3cccc4[nH]nc(N)c34)c2)c1 | 28.6% (inactive) | 8.84% (active) | 40.5% (inactive) | 19.1% (inactive) | -19.4% (active) | 33% (inactive) | 27.5% (inactive) | -63.9% (active) | 53.4% (inactive) | -2.56% (active)
CCNC(=O)N1CCc2cc(OC)c(OCCc3ccc(OC)c(N)c3)cc2C1c1cc(C)c(C)cc1C (stereo not given) | 38.7% (inactive) | 20.5% (inactive) | 45.5% (inactive) | 53.1% (inactive) | 22.5% (inactive) | 40.7% (inactive) | 18.3% (inactive) | 26.4% (inactive) | 50% (inactive) | 27.9% (inactive)
Cc1ccc(C2=Nn3c(nnc3-c3ccccc3)SC2)cc1 | 22.2% (inactive) | 15.7% (inactive) | 59.5% (inactive) | 51.4% (inactive) | -6.84% (active) | 49.5% (inactive) | 10.4% (inactive) | 11.2% (inactive) | 55.5% (inactive) | 12.2% (inactive)
Cc1ccc(CSc2nc(-c3ccc(Cl)cc3)c(C#N)c(N3CCNCC3)n2)cc1 | 82.6% (inactive) | 3.43% (active) | 96.3% (inactive) | 77.2% (inactive) | 67.8% (inactive) | 79.6% (inactive) | 95.4% (inactive) | 80.9% (inactive) | 99.4% (inactive) | 98.1% (inactive)
Cn1cc(-c2nc(N)nnc2-c2c[nH]c3ccccc23)c2cc(Br)ccc21 | 18.6% (inactive) | 11.6% (inactive) | 40.8% (inactive) | 34.2% (inactive) | 7.61% (active) | 39.6% (inactive) | -7.74% (active) | 6.14% (active) | 72.1% (inactive) | 6.36% (active)
COc1ccc(OC)c(-c2nc(SCC(=O)c3ccc(Br)cc3)nc(Nc3ccc(S(N)(=O)=O)cc3)c2C#N)c1 | 55.2% (inactive) | 22.5% (inactive) | 50.2% (inactive) | 63% (inactive) | 17.3% (inactive) | 56.7% (inactive) | 33.1% (inactive) | 28.4% (inactive) | 56.9% (inactive) | 42.5% (inactive)
CCN(CC)c1ccc(NC2=C(Cl)C(=O)c3nc(C)ccc3C2=O)cc1 | 87.9% (inactive) | 0.916% (active) | -11.1% (active) | -46.5% (active) | -95.1% (active) | 90.8% (inactive) | 105% (inactive) | 102% (inactive) | -57.7% (active) | 40.4% (inactive)
C[C@@H]1C[C@H]2C(=O)O[C@@H](C)C(NC(=O)[C@H](Cc3cc(F)cc(F)c3)NC(=O)Nc3ccc(Cl)cc3F)C(=O)N3CCC[C@H]3C(=O)N3CCCC[C@H]3C(=O)N[C@@H](CO)C(=O)N2C1 (stereo not given in full) | 26.2% (inactive) | 23.6% (inactive) | 46.3% (inactive) | 35.2% (inactive) | -10.3% (active) | 31.7% (inactive) | 20% (inactive) | 36.2% (inactive) | 15.8% (inactive) | 20.7% (inactive)
